Only some compounds are listed: those with a hit (about 1.3% of all), similar ones and a draw of the others.
AGP1-GFP MLPCN = alters AGP1-GFP fluorescence in TOR pathway yeast screen; S. cerevisiae AGP1-GFP multiplex flow cytometry, 3 h; GFP as percent of DMSO wells; GFP response vs DMSO, % at 10 µM; 0.02% of 320,000 active; AID 2066;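 active = GFP response relative to DMSO above a set limit, near screen average plus 3 SD, cut at about 150% in these data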;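 note: median GFP channel fluorescence of the gated AGP1 strain per well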
CIT2 TOR yeast = modulators of TOR pathway CIT2-GFP in S. cerevisiae; GFP response vs DMSO, % at 10 µM; S. cerevisiae CIT2-GFP strain, flow cytometry, 3 h; 100 means same as DMSO wells; AID 2029; 0.065% of 320,000 active;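 active = GFP response relative to DMSO above a set limit, near the screen mean plus 3 SD, cut at about 150% in these data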;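 note: ratio of well median GFP fluorescence to mean of DMSO wells on the plate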
RPL19A TOR yeast = yeast TOR pathway RPL19A-GFP modulation. S. cerevisiae RPL19A-GFP strain, flow cytometry, 3 h; active compounds read low. percent response vs DMSO, % at 10 µM. 0.3% of 330,000 active. AID 2025;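 active = percent response vs DMSO below 50%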;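 note: median channel GFP fluorescence of the barcoded RPL19A-GFP strain; ratio of sample median GFP to plate DMSO average so 100% = DMSO; lower means less RPL19A-GFP as with rapamycin TOR inhibition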
Efflux pump mplx = inhibitors of Candida antifungal efflux pumps expressed in yeast; inhibition, % at 10 µM; S. cerevisiae Candida pump triplex, Nile Red efflux; 0.44% of 330,000 active;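 active = plate passing quality check with inhibition over a set limit, or well fluorescence over plate mean plus 4 SD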;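 note: Nile Red retained in pooled yeast measured as flow cytometry median fluorescence; 0% = buffer negative control and 100% = Enniatin B positive control; higher means more Nile Red kept so more efflux inhibition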
MEP2-GFP yeast = alters MEP2-GFP fluorescence in TOR pathway yeast screen | S. cerevisiae MEP2-GFP strain, flow cytometry GFP, 3 h; 100% = DMSO control level | GFP response vs DMSO, % at 10 µM | 0.51% of 330,000 active;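 active = GFP response versus DMSO above a set limit, roughly screen mean plus 3 SD, cut at about 180% in these data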;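 note: median GFP fluorescence of the barcode-gated MEP2-GFP cells per well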
LAP4-GFP MLPCN = alters LAP4-GFP fluorescence in TOR pathway yeast screen; S. cerevisiae LAP4-GFP multiplex, flow cytometry GFP, 3 h; median GFP as percent of DMSO wells; GFP response vs DMSO, % at 10 µM; 0.34% of 320,000 active;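 active = GFP response vs DMSO above a set limit, about the screen mean plus 3 SD, cut at about 150% in these data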
LAP4 cherry2 = yeast LAP4-GFP modulation, second cherry pick | shares compounds with LAP4-GFP MLPCN | 20% of 590 active | S. cerevisiae LAP4-GFP strain, flow cytometry GFP, 3 h | GFP response vs DMSO, % at 10 µM;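 active = GFP signal as percent of the solvent control above about 150%, meaning raised reporter expression, limit read from the data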;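 note: ratio of well median GFP fluorescence to plate DMSO mean so 100% = DMSO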
MEP2 cherry2 = yeast MEP2-GFP modulation, second cherry pick. 10% of 590 active. S. cerevisiae MEP2-GFP strain, flow cytometry GFP, 3 h. GFP response vs DMSO, % at 10 µM. shares compounds with LAP4-GFP MLPCN;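 active = GFP signal above 150% of the solvent control wells, that is a rise of more than half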;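 note: median channel GFP fluorescence of all gated yeast cells per well; ratio of median GFP to plate DMSO average so 100% = DMSO level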
RPL19A-GFP pick2 = reconfirmed modulator of RPL19A-GFP TOR reporter in yeast. shares compounds with LAP4-GFP MLPCN. S. cerevisiae RPL19A-GFP strain, flow cytometry GFP, 3 h; active compounds read low; 100% means same as DMSO wells. GFP response vs DMSO, % at 10 µM. 3% of 590 active;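 active = under 65% GFP response relative to DMSO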;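 note: median GFP channel fluorescence per well over the all cells gate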
CIT2 GFP CP2 = reconfirmed modulator of CIT2-GFP TOR reporter in yeast | 8% of 590 active | AID 2624 | shares compounds with LAP4-GFP MLPCN | GFP response vs DMSO, % at 10 µM | S. cerevisiae CIT2-GFP strain, flow cytometry GFP, 3 h; DMSO control wells read 100%;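 active = GFP response vs DMSO above about 150%, limit read from the data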;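 note: median green fluorescence per well over all gated yeast cells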
AGP1 GFP CP2 = reconfirmed modulator of AGP1-GFP TOR reporter in yeast; shares compounds with LAP4-GFP MLPCN; S. cerevisiae AGP1-GFP strain, flow cytometry GFP, 3 h; percent response vs DMSO, % at 10 µM; 590 tested, under 10 active;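 active = over 150 percent of DMSO response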;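 note: median GFP channel fluorescence over all cells without mother daughter split; sample median GFP divided by mean DMSO control so 100% equals DMSO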
s288c autofluor = compound is autofluorescent in yeast s288c cells; shares compounds with LAP4-GFP MLPCN; S. cerevisiae s288c, 520 nm autofluorescence, flow cytometry, 3 h; active compounds read high; zero means same as solvent-only cells; fluorescence change (kMESF span) at 33 µM; 610 tested, under 10 active; AID 2757;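 active = fluorescence span over the dose series, or activity score, above about 33, limit read from the data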
s288c autofl DR = counter-screen for autofluorescence of TOR hits in yeast s288c | shares compounds with LAP4-GFP MLPCN | S. cerevisiae s288c parental, compound autofluorescence, flow cytometry, 3 h | fluorescence change (span) at 33 µM | 110 tested, under 10 active | AID 488829;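 active = fluorescence change span, or the activity score built from it, above 25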
TORC1 bypass gr = stops wildtype yeast growth while TORC1 bypass cells still grow; S. cerevisiae BY4741 spot growth rating, 48-72 h; active compounds read low; 120 tested, under 10 active; AID 504456; shares compounds with LAP4-GFP MLPCN; growth rating (0-3) at 30 µM;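 active = growth rating at most 1 for wild type yeast while the TORC1 bypass strain still grows fully, rated 3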
Numbers without * were called inactive.

For COc1ccc(NC(=O)/C(C#N)=C/c2ncc([N+](=O)[O-])n2C)c(OC)c1 the results were AGP1-GFP MLPCN 104, CIT2 TOR yeast 117, RPL19A TOR yeast 100, Efflux pump mplx 0, MEP2-GFP yeast 134, LAP4-GFP MLPCN 182* and s288c autofluor 2.3.
For O=C1C=CC(=O)N1c1ccc(OC(F)F)cc1 the results were AGP1-GFP MLPCN 77, CIT2 TOR yeast 72, RPL19A TOR yeast 87, Efflux pump mplx 1, MEP2-GFP yeast 87, LAP4-GFP MLPCN 152*, LAP4 cherry2 206*, MEP2 cherry2 131, RPL19A-GFP pick2 87, CIT2 GFP CP2 118, AGP1 GFP CP2 88 and s288c autofluor 1.7.
For CCn1c(CSc2n[nH]c(N)n2)nc2cc(C(=O)O)ccc21 the results were AGP1-GFP MLPCN 104, CIT2 TOR yeast 109, RPL19A TOR yeast 101, Efflux pump mplx 0, MEP2-GFP yeast 178*, LAP4-GFP MLPCN 125, LAP4 cherry2 97, MEP2 cherry2 98, RPL19A-GFP pick2 100, CIT2 GFP CP2 101 and AGP1 GFP CP2 101.
`COC(=O)c1cn(C(=O)c2ccc(F)cc2)c2ccccc12` gave AGP1-GFP MLPCN 96, CIT2 TOR yeast 104, RPL19A TOR yeast 105, Efflux pump mplx 0, MEP2-GFP yeast 105 and LAP4-GFP MLPCN 88.
For CCN1CCN(c2cc(C)c3cc(NC(=O)c4cccc(OC)c4)ccc3n2)CC1 the results were AGP1-GFP MLPCN 49, CIT2 TOR yeast 90, RPL19A TOR yeast 60, Efflux pump mplx 0, MEP2-GFP yeast 154, LAP4-GFP MLPCN 100, LAP4 cherry2 102, MEP2 cherry2 96, RPL19A-GFP pick2 101, CIT2 GFP CP2 118 and AGP1 GFP CP2 99.
Screening Cc1ccc(C(=O)COC(=O)COc2ccccc2[N+](=O)[O-])s1 returned AGP1-GFP MLPCN 99, CIT2 TOR yeast 97, RPL19A TOR yeast 98, Efflux pump mplx 0, MEP2-GFP yeast 101 and LAP4-GFP MLPCN 104.
`COc1cccc(NC(=O)C(C#N)Cc2ccncc2)c1` (stereo not given) gave AGP1-GFP MLPCN 114, CIT2 TOR yeast 100, RPL19A TOR yeast 104, Efflux pump mplx 0, MEP2-GFP yeast 94 and LAP4-GFP MLPCN 98.
`O=C(O)/C=C/C(=O)c1ccc2c(c1)CCc1ccccc1-2` gave AGP1-GFP MLPCN 78, CIT2 TOR yeast 60, RPL19A TOR yeast 72, Efflux pump mplx 0, MEP2-GFP yeast 89, LAP4-GFP MLPCN 226*, LAP4 cherry2 129, MEP2 cherry2 165*, RPL19A-GFP pick2 69, CIT2 GFP CP2 87, AGP1 GFP CP2 77 and s288c autofluor 1.2.

Compound activity (PubChem)
